This is an account of results in PubChem BioAssay (NCI).

Common to all, as to test: NCI-60 one-dose screen, 48 h (100 = growth as untreated, 0 = no growth, -100 = all killed)
What all share (settings): 10 µM unless noted

The subject of assay [1] is NCI-H23 lung.
Assay [2] relates to NCI-H226 lung.
Assay [3] has as its system NCI-H322M lung.
Assay [4] relates to HOP-62 NSCLC.
Assay [5] has as its system NCI-H460 lung.
The subject of assay [6] is HOP-92 NSCLC.
For assay [7], the system named is NCI-H522 lung.
The test system of assay [8] is A549/ATCC NSCLC.
Assay [9] deals with 786-0 renal.
The subject of assay [10] is COLO 205 colon.
Assay [11] has as its system DU-145 prostate.
Assay [12] deals with K-562 leukemia.
In assay [13] the test system is MALME-3M melanoma.
Assay [14] has as its system MDA-MB-231 breast.
The test system of assay [15] is RXF 393 renal.
The test system of assay [16] is SF-268 CNS.
Assay [17] relates to SF-295 CNS.
The subject of assay [18] is SF-539 CNS.
Assay [19] has as its system UACC-257 melanoma.
Assay [20] relates to M14 melanoma.

SMILES strings stand for the structures. “And” between values parts separate entries of the source, which are not always exact repeats. Identical values can stand only once. The panel holds about 83,000 compounds, 20% with a hit somewhere; the sample as a whole holds those more often.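 Interpretation: 100, growth as untreated; towards 0, rising growth inhibition; 0, no net growth; 0 to -100, cell death. Compounds scoring below 10 were considered active.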 The source holds several records for some structures; these can differ, active in one and inactive in another. The source made the active and inactive calls.

In the case of `O=C(O)C1C2C=CC(C2)C1C(=O)O` (stereo not drawn), the growth was 104% (inactive) and 30.6% (inactive) and 111% (inactive) in assay [1]; 105% (inactive) and 38.6% (inactive) and 91.2% (inactive) in assay [2]; 99.3% (inactive) and 38.9% (inactive) and 104% (inactive) in assay [3]; 114% (inactive) and 30.1% (inactive) and 92.8% (inactive) in assay [4]; 104% (inactive) and 13.9% (inactive) and 105% (inactive) in assay [5]; 98.6% (inactive) and 98.2% (inactive) in assay [6]. Besides, the growth in [7] was 87.1% (inactive) and 102% (inactive); in assay [8], 93.5% (inactive) and 13.4% (inactive) and 97.7% (inactive); in [9], 105% (inactive) and 28.3% (inactive) and 104% (inactive); in assay [10], 115% (inactive) and 46.9% (inactive) and 118% (inactive); in assay [11] it was 113% (inactive) and 33% (inactive) and 117% (inactive); in [12], 107% (inactive) and 21.5% (inactive) and 95.5% (inactive). The growth was 109% (inactive) and 70% (inactive) in assay [13]; 101% (inactive) and 66.9% (inactive) and 124% (inactive) in assay [14]; 116% (inactive) and 38.8% (inactive) and 96.9% (inactive) in assay [15]; 115% (inactive) and 38.7% (inactive) and 105% (inactive) in assay [16]; 101% (inactive) and 9.77% (active) in assay [17]; 113% (inactive) and 27.8% (inactive) and 99.6% (inactive) in assay [18]. In addition, the growth is 99.8% (inactive) and 35.6% (inactive) and 97.9% (inactive) in assay [19]; 115% (inactive) and 39.1% (inactive) and 105% (inactive) in assay [20].
`COc1ccc(-c2ncnc3c2ncn3C/C=C/CCl)cc1`: the growth is 63.6% (inactive) and 80.5% (inactive) in assay [1]; 89.4% (inactive) and 81.5% (inactive) in [2]; 100% (inactive) and 105% (inactive) in assay [3]; 98.7% (inactive) and 95.9% (inactive) in [4]; 67.5% (inactive) and 97.1% (inactive) in assay [5]; 37.9% (inactive) and 62.9% (inactive) in assay [6]. The growth was 48.5% (inactive) and 55.5% (inactive) in [7]; 81.2% (inactive) and 75% (inactive) in [8]; 70.2% (inactive) and 80% (inactive) in assay [9]; 87.5% (inactive) and 94.1% (inactive) in assay [10]; 81.8% (inactive) and 112% (inactive) in assay [11]; 67.2% (inactive) and 77.5% (inactive) in [12]. In addition, the growth in assay [13] was 61.8% (inactive) and 49.7% (inactive); in assay [14], 88.8% (inactive) and 89.2% (inactive); in [15], 7.94% (active) and 42.6% (inactive); in assay [16], 87.7% (inactive) and 86.8% (inactive); in [17] it was 109% (inactive) and 92.6% (inactive); in assay [18], 75.9% (inactive) and 98.9% (inactive). The growth in assay [19] is 80.5% (inactive) and 77.7% (inactive); in [20], 70.9% (inactive) and 87% (inactive).
As to `CC1=NN(c2ccccc2)C(=O)C1C(=O)c1ccccc1` (stereo not drawn), the growth in [1] was 98.2% (inactive); in [2] it was 92.6% (inactive); in assay [3], 110% (inactive); in assay [4], 111% (inactive); in assay [5] it was 108% (inactive); in assay [6], 78.4% (inactive). Besides, the growth is 98.5% (inactive) in assay [7]; 91.5% (inactive) in [8]; 101% (inactive) in assay [9]; 106% (inactive) in [10]; 103% (inactive) in assay [11]; 97.6% (inactive) in [13]. Further, the growth in assay [14] was 97.1% (inactive); in assay [15], 140% (inactive); in assay [16] it was 95.4% (inactive); in assay [17], 97.7% (inactive); in assay [18], 116% (inactive); in assay [19], 94.3% (inactive). The growth in assay [20] was 104% (inactive).
As to `COC(=O)c1nc(N)nc(C(=O)OC)c1C(=O)c1ccc(OC)cc1`, the growth was 98.5% (inactive) and 58% (inactive) in assay [1]; 101% (inactive) and 74.8% (inactive) in assay [2]; 105% (inactive) and 88.1% (inactive) in [3]; 115% (inactive) and 62.3% (inactive) in assay [4]; 121% (inactive) and 55% (inactive) in [5]; 106% (inactive) and 63.4% (inactive) in assay [6]. Moreover, the growth in [7] is 100% (inactive) and 55.7% (inactive); in assay [9] it was 124% (inactive) and 72.4% (inactive); in assay [10] it was 109% (inactive) and 75.8% (inactive); in assay [11] it was 97.2% (inactive) and 48.2% (inactive); in [12], 102% (inactive) and 52% (inactive); in assay [13] it was 100% (inactive) and 50.4% (inactive). Further, the growth was 107% (inactive) and 53.8% (inactive) in [14]; 103% (inactive) and 9.98% (active) in [15]; 97.9% (inactive) and 92.8% (inactive) in assay [16]; 108% (inactive) and 102% (inactive) in assay [17]; 97.4% (inactive) and 59.8% (inactive) in assay [18]; 100% (inactive) and 86.7% (inactive) in [19]. For the same compound, the growth in assay [20] was 108% (inactive) and 48.5% (inactive).
